Source: the supplement of paper PMC4466140

Key:
Assay in all cases: SPOT peptide array binding signal intensity (averaged, normalized) (arbitrary units (background-subtracted, floor 0; scale differs between SH3 domains)); higher = stronger binding of the SH3 domain to the peptide
ScBbc1 = target: ScBbc1
How it was run: (§1)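 Detection of bound protein relied on anti-GST antibody, an HRP anti-mouse secondary and luminol, with imaging and quantification in Genespotter. The bound protein was GST-fused SH3 domains from four yeast species, incubated at 10 μg/ml overnight at 4°C in TBS-based blocking buffer on cellulose membranes carrying synthetic 15-mer peptides with cysteines replaced by serines. Binding signal is normalized, background-subtracted spot intensity averaged over replicates, in arbitrary units that differ between domains.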

ScBem1-D1 = target: ScBem1-D1
How it was run: as §1

ScBzz1-D1 = target: ScBzz1-D1
How it was run: as §1

ScBzz1-D2 = target: ScBzz1-D2
How it was run: as §1

ScCyk3 = target: ScCyk3
How it was run: as §1

ScFus1 = target: ScFus1
How it was run: as §1

ScHof1 = target: ScHof1
How it was run: as §1

ScHse1 = target: ScHse1
How it was run: as §1

ScLsb1 = target: ScLsb1
How it was run: as §1

ScLsb2 = target: ScLsb2
How it was run: as §1

ScLsb3 = target: ScLsb3
How it was run: as §1

ScLsb4 = target: ScLsb4
How it was run: as §1

ScMyo3 = target: ScMyo3
How it was run: as §1

ScMyo5 = target: ScMyo5
How it was run: as §1

ScNbp2 = target: ScNbp2
How it was run: as §1

ScPex13 = target: ScPex13
How it was run: as §1

ScRvs167 = target: ScRvs167
How it was run: as §1

ScSho1 = target: ScSho1
How it was run: as §1

ScSla1-D1-D2 = target: ScSla1-D1-D2
How it was run: as §1

ScSla1-D3 = target: ScSla1-D3
How it was run: as §1

SpAbp1-D1 = target: SpAbp1-D1
How it was run: as §1

SpBbc1 = target: SpBbc1
How it was run: as §1

SpBzz1-D1 = target: SpBzz1-D1
How it was run: as §1

SpBzz1-D2 = target: SpBzz1-D2
How it was run: as §1

SpCyk3 = target: SpCyk3
How it was run: as §1

SpHof1 = target: SpHof1
How it was run: as §1

SpHof1-2 = target: SpHof1-2
How it was run: as §1

SpHof1-3 = target: SpHof1-3
How it was run: as §1

SpHse1 = target: SpHse1
How it was run: as §1

SpLsb1 = target: SpLsb1
How it was run: as §1

SpLsb4 = target: SpLsb4
How it was run: as §1

SpMyo1 = target: SpMyo1
How it was run: as §1

SpNbp2 = target: SpNbp2
How it was run: as §1

SpPex13 = target: SpPex13
How it was run: as §1

SpRvs167 = target: SpRvs167
How it was run: as §1

SpSla1-D1-D2 = target: SpSla1-D1-D2
How it was run: as §1

SpSla1-D3 = target: SpSla1-D3
How it was run: as §1

B1: unnamed (peptide)
chain: MKRSRPSRSIPYTTP
SPOT peptide array binding signal intensity (ScBbc1): 18.8 | SPOT peptide array binding signal intensity (ScBem1-D1): 7 | SPOT peptide array binding signal intensity (ScBzz1-D1): 27 | SPOT peptide array binding signal intensity (ScBzz1-D2): 23 | SPOT peptide array binding signal intensity (ScCyk3): 37 | SPOT peptide array binding signal intensity (ScFus1): 129 | SPOT peptide array binding signal intensity (ScHof1): 0.5 | SPOT peptide array binding signal intensity (ScHse1): 570 | SPOT peptide array binding signal intensity (ScLsb1): 10.2 | SPOT peptide array binding signal intensity (ScLsb2): 4 | SPOT peptide array binding signal intensity (ScLsb3): 320 | SPOT peptide array binding signal intensity (ScLsb4): 72 | SPOT peptide array binding signal intensity (ScMyo3): 10.5 | SPOT peptide array binding signal intensity (ScMyo5): 8 | SPOT peptide array binding signal intensity (ScNbp2): 620 | SPOT peptide array binding signal intensity (ScPex13): 10 | SPOT peptide array binding signal intensity (ScRvs167): 19.8 | SPOT peptide array binding signal intensity (ScSho1): 351 | SPOT peptide array binding signal intensity (ScSla1-D1-D2): 126 | SPOT peptide array binding signal intensity (ScSla1-D3): 43.5 | SPOT peptide array binding signal intensity (SpAbp1-D1): 507 | SPOT peptide array binding signal intensity (SpBbc1): 15.5 | SPOT peptide array binding signal intensity (SpBzz1-D1): 239 | SPOT peptide array binding signal intensity (SpBzz1-D2): 1.5 | SPOT peptide array binding signal intensity (SpCyk3): 14 | SPOT peptide array binding signal intensity (SpHof1): 50.2 | SPOT peptide array binding signal intensity (SpHof1-2): 30 | SPOT peptide array binding signal intensity (SpHof1-3): 244 | SPOT peptide array binding signal intensity (SpHse1): 177 | SPOT peptide array binding signal intensity (SpLsb1): 4.5 | SPOT peptide array binding signal intensity (SpLsb4): 580 | SPOT peptide array binding signal intensity (SpMyo1): 82.5 | SPOT peptide array binding signal intensity (SpNbp2): 224 | SPOT peptide array binding signal intensity (SpPex13): 16 | SPOT peptide array binding signal intensity (SpRvs167): 10.8 | SPOT peptide array binding signal intensity (SpSla1-D1-D2): ≤ 0 | SPOT peptide array binding signal intensity (SpSla1-D3): 7
